Measured values from the supplement of paper PMC6897291.

Tests used:
[1] = test system: U-2932; assay: growth inhibition by drug alone (1 - RLU/untreated control) (fraction); higher = stronger inhibition; conditions: 177Lu-lilotomab satetraxetan 0 ug/ml
Summary of the method: (§1)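 RIVA or U-2932 cells, untreated or pretreated 18 h with a radiolabelled anti-CD37 antibody conjugate (~600 MBq/mg; 0.5 µg/ml RIVA, 1 µg/ml U-2932), were washed and seeded at 3,000 cells/well on plates pre-printed with the Selleck Cambridge Cancer Compound library. Doses were 10/100 nM (RIVA) or 10/1,000 nM (U-2932). RealTime-Glo luminescence was read daily from day 3 after 1 h at 37°C. Growth inhibition is 1 − RLU/mean of 48 untreated no-drug wells per plate.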

[2] = test system: RIVA; assay: as above; conditions: 177Lu-lilotomab satetraxetan 0 ug/ml
Summary of the method: as §1

[3] = test system: U-2932; assay: growth inhibition by drug plus 177Lu-lilotomab satetraxetan (1 - RLU/untreated control) (fraction); higher = stronger inhibition; conditions: 177Lu-lilotomab satetraxetan 1 ug/ml
Summary of the method: as §1

[4] = test system: RIVA; assay: as above; conditions: 177Lu-lilotomab satetraxetan 0.5 ug/ml
Summary of the method: as §1

| Structure (SMILES) | growth inhibition by drug alone ([1]; 10 nM, time (day): 3) | growth inhibition by drug alone ([1]; 10 nM, time (day): 4) | growth inhibition by drug alone ([1]; 10 nM, time (day): 5) | growth inhibition by drug alone ([1]; 10 nM, time (day): 6) | growth inhibition by drug alone ([1]; 1000 nM, time (day): 3) | growth inhibition by drug alone ([1]; 1000 nM, time (day): 4) | growth inhibition by drug alone ([1]; 1000 nM, time (day): 5) | growth inhibition by drug alone ([1]; 1000 nM, time (day): 6) | growth inhibition by drug alone ([2]; 10 nM, time (day): 3) | growth inhibition by drug alone ([2]; 10 nM, time (day): 4) | growth inhibition by drug alone ([2]; 10 nM, time (day): 5) | growth inhibition by drug alone ([2]; 10 nM, time (day): 6) | growth inhibition by drug alone ([2]; 100 nM, time (day): 3) | growth inhibition by drug alone ([2]; 100 nM, time (day): 4) | growth inhibition by drug alone ([2]; 100 nM, time (day): 5) | growth inhibition by drug alone ([2]; 100 nM, time (day): 6) | growth inhibition by drug plus 177Lu-lilotomab satetraxetan ([3]; 10 nM, time (day): 3) | growth inhibition by drug plus 177Lu-lilotomab satetraxetan ([3]; 10 nM, time (day): 4) | growth inhibition by drug plus 177Lu-lilotomab satetraxetan ([3]; 10 nM, time (day): 5) | growth inhibition by drug plus 177Lu-lilotomab satetraxetan ([3]; 10 nM, time (day): 6) | growth inhibition by drug plus 177Lu-lilotomab satetraxetan ([3]; 1000 nM, time (day): 3) | growth inhibition by drug plus 177Lu-lilotomab satetraxetan ([3]; 1000 nM, time (day): 4) | growth inhibition by drug plus 177Lu-lilotomab satetraxetan ([3]; 1000 nM, time (day): 5) | growth inhibition by drug plus 177Lu-lilotomab satetraxetan ([3]; 1000 nM, time (day): 6) | growth inhibition by drug plus 177Lu-lilotomab satetraxetan ([4]; 10 nM, time (day): 3) | growth inhibition by drug plus 177Lu-lilotomab satetraxetan ([4]; 10 nM, time (day): 4) | growth inhibition by drug plus 177Lu-lilotomab satetraxetan ([4]; 10 nM, time (day): 5) | growth inhibition by drug plus 177Lu-lilotomab satetraxetan ([4]; 10 nM, time (day): 6) | growth inhibition by drug plus 177Lu-lilotomab satetraxetan ([4]; 100 nM, time (day): 3) | growth inhibition by drug plus 177Lu-lilotomab satetraxetan ([4]; 100 nM, time (day): 4) | growth inhibition by drug plus 177Lu-lilotomab satetraxetan ([4]; 100 nM, time (day): 5) | growth inhibition by drug plus 177Lu-lilotomab satetraxetan ([4]; 100 nM, time (day): 6) |
| --- | --- | --- | --- | --- | --- | --- | --- | --- | --- | --- | --- | --- | --- | --- | --- | --- | --- | --- | --- | --- | --- | --- | --- | --- | --- | --- | --- | --- | --- | --- | --- | --- |
| COc1cc([C@@H]2c3cc4c(cc3[C@@H](O[C@@H]3O[C@@H]5CO[C@@H](C)O[C@H]5[C@H](O)[C@H]3O)[C@H]3COC(=O)[C@H]23)OCO4)cc(OC)c1O [Etoposide (VP-16)] | -0.0657 | -0.0505 | -0.0531 | -0.0136 | 0.738 | 0.843 | 0.913 | 0.949 | -0.26 | -0.276 | -0.302 | -0.423 | -0.0322 | 0.0869 | 0.148 | 0.202 | -0.108 | -0.0574 | -0.0473 | 0.0279 | 0.823 | 0.901 | 0.945 | 0.969 | 0.345 | 0.51 | 0.549 | 0.556 | 0.681 | 0.776 | 0.816 | 0.845 |
| NC(=O)c1ccc(I)c([N+](=O)[O-])c1 [Iniparib (BSI-201)] | -0.0132 | -0.0395 | -0.0441 | -0.012 | -0.105 | -0.0771 | -0.0716 | -0.0297 | -0.235 | -0.257 | -0.288 | -0.389 | -0.378 | -0.352 | -0.395 | -0.471 | -0.0638 | -0.00415 | 0.0467 | 0.129 | -0.0685 | -0.00507 | 0.0384 | 0.191 | 0.437 | 0.491 | 0.504 | 0.513 | 0.436 | 0.495 | 0.516 | 0.523 |
| COc1ncc(-c2ccc3nccc(-c4ccnnc4)c3c2)cc1NS(=O)(=O)c1ccc(F)cc1F | 0.726 | 0.786 | 0.81 | 0.821 | 0.87 | 0.935 | 0.961 | 0.972 | 0.856 | 0.892 | 0.918 | 0.933 | 0.898 | 0.925 | 0.943 | 0.953 | 0.744 | 0.769 | 0.769 | 0.768 | 0.908 | 0.958 | 0.976 | 0.982 | 0.897 | 0.937 | 0.952 | 0.961 | 0.937 | 0.963 | 0.97 | 0.975 |
| O=C(O)CCc1ccc(NCc2cccc(Oc3ccccc3)c2)cc1 | -0.00379 | -0.0257 | -0.0189 | -0.0582 | -0.0179 | -0.0506 | -0.13 | -0.129 | -0.138 | -0.183 | -0.212 | -0.37 | -0.259 | -0.306 | -0.351 | -0.547 | -0.0541 | 0.038 | 0.0596 | 0.0671 | -0.0069 | 0.0299 | 0.0402 | 0.126 | 0.476 | 0.546 | 0.562 | 0.557 | 0.432 | 0.527 | 0.552 | 0.561 |
